Our source for the Potency and outcome values is PubChem BioAssay (NCATS).

Test [1] in a line: HEK-293 Cancer Cell Toxicity qHTS against the NCATS CANVASS Library (AID 1347355). Note: series mostly up to about 46 µM; nearly all actives have a fitted effect of over 65% in size. Put shortly:
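qHTS cytotoxicity: compounds tested in 11 concentrations on 1000 seeded cells per well over 72 h; bortezomib served as control; signal from CellTiter-Glo luminescence.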

Test [2] in a line: SDT Cancer Cell Toxicity qHTS against the NCATS CANVASS Library (AID 1347365). Note: nearly all actives have a fitted effect of over 60% in size. Put shortly: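 Dispense 500 SDT cells per well; pin-transfer compounds; incubate 72 hr at 37C, 5% CO2, 95% RH; add CellTiterGlo and read luminescence.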
(In general: qHTS replaces the single test concentration by a dilution series.)

Test [3] is described as follows: qHTS for Hypoxia signaling pathway (HIF-1) antagonists against the NCATS CANVASS Library (AID 1347374). Note: nearly all actives have a fitted effect of over 60% in size. Note: potency is the fitted concentration of half-maximal effect. An outline of the steps: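 HRE-bla ME-180 cells (2,000/well, 0.5% dialyzed FBS) were pre-incubated 5 h, then given an 11-point compound series plus CoCl2 (60 uM solution as added) for 17 h at 37C. CCF4 β-lactamase read (ex 405, em 460/530 nm) after 2 h at RT.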

Test [4] can be described thus: qHTS for Activators of p53 Stress Response Pathway screened against the NCATS CANVASS Library (AID 1347388). An outline of the steps:
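p53RE-bla HCT-116 cells (4000/well) were plated 5 h at 37C, exposed to compounds for 16 h at 37C over an 11-point concentration series, then loaded with CCF4 for 2 h at room temperature; 460/530 nm emission ratio read.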

Test [5] is described as follows: Panc-1005 Cancer Cell Toxicity qHTS against the NCATS CANVASS Library (AID 1347349). Note: series mostly up to about 38 µM; nearly all actives have a fitted effect of over 60% in size. An outline of the steps: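 Quantitative HTS format: an 11-concentration series was applied to 1000 cells/well following a 4-hour attachment. Cultures ran 72 hours before ATP luminescence detection by CellTiter-Glo.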
The nature of test [6]: DH5-alpha competent E. coli microbial cell viability qHTS against the NCATS CANVASS Library (AID 1347377). Conditions: outcome: dose series up to 46.1 µM unless noted. Put shortly:
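Cell viability of competent DH5-alpha E. coli is scored from ATP content by luminescence. Cells sit overnight at 37C with compound across an 11-point concentration series.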

Test [7] can be described thus: A2780 Cisplatin Sensitive Ovarian Cancer Cell Toxicity qHTS against the NCATS CANVASS Library (AID 1347353). Note: nearly all actives have a fitted effect of over 60% in size. Put shortly: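 Seventy-two-hour exposure of cisplatin-sensitive A2780 ovarian cells to an 11-concentration qHTS series; cytotoxicity is inferred from loss of ATPLite luminescence. Bortezomib titration served as positive control.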
Test [8] can be described thus: Vero-766 cells viability qHTS against the NCATS CANVASS Library: Counterscreen for Zika virus inhibition assay (AID 1347394). An outline of the steps:
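CellTiter-Glo luminescence, lower signal indicating cytotoxicity. Vero 766 cells without Zika virus, 1000 cells/well, plated overnight, then treated 72 h at 37C across an 11-point series.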

Test [9] has as its target Cytochrome P450 3A4 (Homo sapiens) (UniProt P08684). The test is described as follows: qHTS Assay for Activators of Cytochrome P450 3A4 (AID 885). Note: nearly all actives have a fitted effect of over 65% in size. Put shortly: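 20nM CYP3A4 + 25uM Luciferin-PPXE (=KM), 200mM KPO4; cpd 10 min RT; NADPH regen, 60 min RT; stop w/ detection buffer, 20 min; luminescence. Normalized to 57 uM ketoconazole.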
Test [10] can be described thus: Confirmation and Secondary Assay for Modulators of Hemoglobin Beta Chain Splicing at IVS2 654 locus (AID 910).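 Note: per-well total GFP intensity by laser scanning cytometry after 2-day treatment.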 An outline of the steps:
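HeLa cells stably carrying EGFP interrupted by mutant beta-globin IVS2-654 intron (CMV-driven) were treated with compound for 2 days at 37C; corrected splicing was scored as total peak GFP intensity per well (488 nm excitation, 500-520 nm emission).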

Test [11] can be described thus: Confirmation and Secondary Assay for Modulators of Hemoglobin Beta Chain Splicing at IVS2 705 locus (AID 930).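 Note: HeLa cells stably expressing the EGFP-705 splicing reporter; GFP fluorescence per well restored by corrected splicing of the IVS2-705 intron in EGFP; series mostly up to about 46 µM.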 Put shortly:
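First, HeLa EGFP-705 cells are seeded at 500/well in Optimem with 2% FCS and left overnight. Next, compound or DMSO is added for 2 days. Finally wells are laser-scanned and total peak GFP intensity scored.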

Records with an inconclusive call do not appear. Active and inactive are the calls of the source. Calls come from the whole dose curve; as a rule, active = well fitted curve in the direction sought with a large enough effect; inconclusive = small, poorly fitted or top-dose-only effect, or another doubt; inactive = no such curve, though single readings can be large; an effect the other way counts as inactive or inconclusive.

Cytochrome P450 3A4 (Homo sapiens), sequence (P08684 whole entry, looked up): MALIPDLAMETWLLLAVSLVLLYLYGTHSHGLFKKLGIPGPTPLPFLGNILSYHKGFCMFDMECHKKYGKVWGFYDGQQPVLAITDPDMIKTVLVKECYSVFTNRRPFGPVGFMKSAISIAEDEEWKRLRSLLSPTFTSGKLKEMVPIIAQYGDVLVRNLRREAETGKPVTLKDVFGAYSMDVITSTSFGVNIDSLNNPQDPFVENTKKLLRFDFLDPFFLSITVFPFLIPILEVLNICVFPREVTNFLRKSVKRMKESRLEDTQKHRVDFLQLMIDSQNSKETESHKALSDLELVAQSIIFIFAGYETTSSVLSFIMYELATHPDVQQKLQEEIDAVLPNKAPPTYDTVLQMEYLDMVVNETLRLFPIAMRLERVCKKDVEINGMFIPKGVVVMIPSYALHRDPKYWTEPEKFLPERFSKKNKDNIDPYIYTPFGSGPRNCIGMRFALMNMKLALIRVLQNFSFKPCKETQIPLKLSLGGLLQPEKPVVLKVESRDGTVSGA

`CC[C@@H]1C[C@@]2(CC)OC(=O)[C@@]3(CC)[C@H](CC)[C@@H]1[C@@H]23`: the Potency result in [1], in [2], in test [3] and in test [4] was “inactive” throughout.
With `CC(=O)N[C@H](C)c1nc(/C=C/C=C/C(=O)CC2CC(=O)CC[C@]2(C)O)cs1` (stereo partly specified), the Potency result in [5], in test [1], in test [2], in [3] and in test [4] was “inactive” throughout. Also, in [6], the molecule was called inactive.
As to `CN1CC[C@@]2([C@@]34CCN(C)[C@@H]3Nc3ccccc34)c3ccccc3N[C@@H]12`, the Potency entry in test [7], in [1], in test [3] and in test [8] was “inactive” throughout.
As to `C/C=C1/C2=CCCN3C(=O)O[C@H]([C@H]1O)[C@H]23`, the Potency result in [5], in test [1], in test [3], in test [4] and in test [8] was “inactive” each time.
Regarding `O=C1CC(c2ccc(O)cc2)Oc2cc(O)ccc21` (stereo unspecified), the Potency result in test [5], in test [1], in test [4] and in [8] was “inactive” throughout.
Turning to `C[C@@]12CCC[C@@](C)(C(=O)O)[C@H]1CC[C@@]13C[C@@H](CC[C@H]12)[C@](C)(O)C3`, the Potency result in test [7], in test [1], in test [3], in test [4] and in [8] was “inactive” throughout. For the same molecule, the molecule was classed as inactive in test [6].
Consider `COc1cc2ccc(=O)oc2c(O)c1O[C@@H]1O[C@H](CO)[C@@H](O)[C@H](O)[C@H]1O`, for which the Potency entry in [1] is “inactive”. Further, the molecule was called inactive in [6].
For `O=C1c2c(O)cc(O)cc2OC(c2ccc(O)cc2)C1O` (stereo unspecified), the Potency entry in test [5], in test [2], in [4] and in test [8] was “inactive” throughout. Further, the molecule was classed as inactive in [6].
For `C/C(=C\[C@@H](C)CC/C=C/CC/C=C/C(=O)O)[C@@H](O)[C@H](C)C(=O)CCCC1CC(=O)NC(=O)C1`, the Potency result in test [7], in test [1], in test [4] and in test [8] was “inactive” each time. Moreover, the outcome in test [6] was inactive.
Take `COC(=O)[C@]1([C@H]2CCC(=O)O2)CC(=O)c2c(O)cc(C)cc2O1`: the Potency entry in test [7] and in test [2] was “inactive” throughout.
On to `C/C=C(/CO)C(=O)O[C@@H]1[C@H](O)[C@@H](C(=O)OC)O[C@@H]2C[C@H]3OC(n4cnc5c(N)ncnc54)[C@H](OC)[C@H]3O[C@@]12O` (stereo partly specified), for which the Potency result in test [5], in [7], in test [2], in test [4] and in test [8] was “inactive” throughout.
Turning to `CC(CCC[C@]1(C)C(=O)C=C[C@@]23C[C@]4(C)O[C@@H](C[C@@H]4[C@H]2O)C31)C(=O)O` (stereo partly specified), the Potency result in test [7], in test [1], in test [2], in test [4] and in test [8] was “inactive” throughout. In [6], the outcome was inactive.
Take `COc1c(O)cc(O)c2c(=O)cc(-c3ccccc3)oc12`: the Potency result in test [5] and in test [2] was “inactive” in each case. Also, the Potency in test [3] was 10.6 µM (active). The molecule was called inactive in test [6].
Turning to `C/C=C/[C@H]1[C@H]2C(=O)c3c(O)c(C)c(O)c(C)c3[C@]1(C(=O)O)C(=O)C=C2C`, the Potency result in [7], in test [1] and in test [2] was “inactive” in each case. Besides, the outcome in test [6] was inactive.
On to `C[C@@]12C[C@@H](C[C@@H]3C(=O)O[C@@H](c4ccoc4)[C@H](OC(=O)c4ccccc4)[C@@H]31)OC2=O`, for which the Potency entry in test [5] was “inactive”.
Take `O=C1CC(c2ccc(O)cc2)Oc2cc(O)cc(O)c21` (stereo unspecified): the Potency result in test [9], in test [5], in [2], in test [4] and in test [8] was “inactive” throughout. Also, the call in test [10], in test [11] and in [6] was inactive.
